Measured values published in PubChem BioAssay (NCI).
Where “and” joins values, the source holds several entries; their conditions need not be identical. Equal values may be shown once. About 83,000 compounds went through this panel and 20% of them were active in at least one assay; those are over-represented in the sample as a whole.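 Negative percent growth values reflect cell death: -40 means 40% of the cells present at the start died, and -100 means all died.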 Calls of active or inactive are those of the source. How the source made its calls: active means growth percent below 10; inactive means the rest.

Each compound was assayed on MDA-MB-468 breast (assay: NCI-60 one-dose screen, 48 h (100 = growth as untreated, 0 = no growth, -100 = all killed)). Conditions: 10 µM unless noted.

Row | Structure (SMILES) | growth
1 | COc1cnc2c(c1)C(=O)c1c-2n(CCCNCCO)c(=O)c2ccncc12 | -23.9% (active)
2 | CN1CCN(c2ccc(/C=N/n3cnc4oc(-c5ccccc5)cc4c3=N)cc2)CC1 | 97.6% (inactive)
3 | S=c1nn[nH]n1C1CCCCC1 | 125% (inactive)
4 | N#Cc1c(NCc2ccccc2I)sc2c1CCCCC2 | 97.1% (inactive)
5 | CC1(C)C(=NO)C(C)(C)C1=NO | 103% (inactive)
6 | C=CCn1c(SCC(=O)c2ccccc2)nnc1-c1c[nH]c2ccccc12 | 87.7% (inactive)
7 | COc1ncc2cc1NS(=O)(=O)c1cccc(c1)C(=O)NCC1=CC=C(S1)c1ncnc3c1SC2=C3C | -34.5% (active)
8 | C=C1CC[C@@H]2[C@](C)(COC(C)=O)[C@H](OC(C)=O)CC[C@@]2(C)[C@@H]1CC(Nc1ccc(S(=O)(=O)Nc2cc(C)on2)cc1)C1=CCOC1=O (stereo not given in full) | 3.23% (active)
9 | COc1ccc(C(=O)c2cc3c(N)c(C(=O)Nc4ccc(C)cc4)sc3nc2C)cc1 | -16.8% (active)
10 | N#CCCN1C/C(=C/c2ccccc2)C(=O)/C(=C/c2ccccc2)C1 | 11.7% (inactive)
11 | O=C1/C(=C/c2ccc(Cl)cc2)COc2ccc(O)cc21 | 85.1% (inactive)
12 | CN(C)c1ccc(-c2c(NC(C)(C)C)nc3c(OCCc4ccccc4)cccn23)cc1 | -19.6% (active)
13 | CN(C)CC1(C)Cc2ccsc2C1O (stereo not given) | 104% (inactive) and 109% (inactive)
14 | Cc1ccccc1/C=C1\CN(C(=O)OC(C)(C)C)C/C(=C\c2ccccc2C)C1=O | 36.7% (inactive)
15 | CSc1nc(N)nc2c1ncn2C | 108% (inactive)
